# ± gives the standard deviation of the averaged measurements. The full ranking holds about 25,000 sequences; the median of “ln(normalized median fluorescence intensity)” is about 8.6, and the highest 2% start at about 10. The sample holds the highest values, similar sequences and a random draw of the others, so the mix is not that of the screen.
# System: PfAP2-EXP AP2 domain (GST-tagged)
# Experiment: gcPBM binding intensity (ln(normalized median fluorescence intensity)); higher = stronger DNA binding
# In short: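 Each value is the highest Masliner-normalised natural-log median intensity across replicate spots of either orientation of a probe. The probes were primer-extended double-stranded 36-bp intergenic genomic sequences on an Agilent 4 × 180k array, alongside negative controls, exposed for 1 h to GST-tagged P. falciparum DNA-binding domains expressed in E. coli. Bound protein was picked up with Alexa488 anti-GST antibody and scanned at 488 nm.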
row,Sequence,gcPBM binding intensity (ln)
1,TATGTATAAAAATAATGTACAAAATATATTATATGT [XGTACX_site2794],8.69 ± 0.33
2,TATATACATTTTTATGTGCACATTTTATTTTTAAAT,9.15 ± 0.31
3,ATCTGACAAAAGTGTACACATATATATATATATATA [CACACA_site4814],10.2 ± 0.61
4,TATAAATATAAATATACACACATATATATATATATA [CACACA_site1678],9.99 ± 0.4
5,TTCAAAATATATATTTGTACATATAGGATCTTTTTC [XGTACX_site4500],8.41 ± 0.45
6,GAATATTCACATACTTGTACATATATATATATATAT [XGTACX_site7302],10.2 ± 0.68
7,ATCAAAAGAAAACACACACACATACATATATATATA [CACACA_site3795],9.81 ± 0.28
8,GTAAGAAACGGACACACACACATATATATATATATA [CACACA_site4593],10.2 ± 0.23
9,AAAATGAAATATGTTATATATATATATATATATATA [CACACA_negctrl_site1752],9.9 ± 0.4
10,AAAAAAAAAAAAAAAAGTACAAAAAAAAAAAAAAAA [XGTACX_site4549],8.26 ± 0.057
11,TATTATTATTATTATTTTAAAAGAAATAAAAATATG [XGTACX_negctrl_site119],8.1 ± 0.39
12,TATATATATATATTATGTACTCATTTATTATCTTTT [XGTACX_site8051],9.97 ± 0.13
13,ATATACATATATATATGTACTTATTTATTTATTTAT [XGTACX_site2532],8.56 ± 0.26
14,TTATGTTCTTTAAAACCACACACCCCCCAACCCCCC [CACACA_site8742],10.9 ± 0.29
15,ATATAGTAAAATTATACACACATGAATTTTCCCATG [CACACA_site1770],8.48 ± 0.49
16,CTTTTTTTTTTATGCACACACAATTATACATTCCTT [CACACA_site3877],9.08 ± 0.37
17,AGAAAAGAGAGAAAAACATGCACATGATATTATAAA [TGCATGCA_site120],8.62 ± 0.53
18,TAATGATAAATACATACACACAAAAAATGATATATA [CACACA_site7258],8.6 ± 0.32
19,TATAATATATACAAATGTACATATATATATATATAT [XGTACX_site4559],10.2 ± 0.42
20,ACTTCCTATATTTATGCATGCATTTTATTAAAAAAT [TGCATGCA_site747],9.92 ± 0.16
21,CAAACAATTAAACAAACACACATATACAAGTATATA [CACACA_site8639],8.38 ± 0.36
22,ATTTTGATAACCGTACGTACATATATATATATATAT [XGTACX_site6605],10.3 ± 0.35
23,GTAATTTTTTTCTATACACACATATATATAATATAT [CACACA_site2655],8.74 ± 0.32
24,TATATATATACATACATACACACATATATATATATA [CACACA_site4109],10.1 ± 0.67
25,ACCTGTAAAAATGTTTATATATATATATATATATAT [CACACA_negctrl_site1500],10.3 ± 0.37
26,ATAATATAATATATATGTACACATCCTTTTTGTGTA [XGTACX_site2879],8.62 ± 0.4
27,TTTTTTTATTATTCTTATATAAAAATTTTTTTTAAT [CACACA_negctrl_site159],8.27 ± 0.45
28,TATTAAATATTGTAATGTACATATATAATATAATAT [XGTACX_site1809],8.53 ± 0.17
29,TTTCTTTTTATATTCACACATAAATATATATATATA [CACACA_site6053],9.81 ± 0.28
30,TTTTTTTTTTTGTTCACACATATACTTTTATTTTGG [CACACA_site4250],8.72 ± 0.47

# — the supplement of paper PMC11417369
